Most compounds without a hit are left out; they make up all but 17% or so of the library.
HT1080 IDH1KD tx: HT-1080 IDH1 knockdown cell toxicity (counter line); HT-1080 IDH1 knockdown viability, ATP luminescence, 48 h; Potency, µM (series often up to 46.1 µM), hits mostly cytotoxic; 360,000 tested, 2% active
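In this qHTS, HT-1080 cells depleted of IDH1 are exposed for 48 h at 37 °C to compound titrations. Toxicity is scored from CellTiter-Glo luminescence, with DMSO as full viability and medium alone as none.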
TDP1 cell CPT: DT40-hTDP1 cell growth loss with CPT; chicken DT40 Tdp1-/-;hTDP1 cells + 20 nM CPT, ATP luminescence, 48 h; Potency, µM (series often up to 46.2 µM), hits mostly inhibitors; 420,000 tested, 12% active; AID 686979; further: nearly all actives have a fitted effect of over 55% in size
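Chicken DT40 Tdp1-/- cells complemented with human TDP1, 400 cells/well, exposed to compounds plus 20 nM camptothecin for at least 48 h at 37 C; viability read as ATP content by CellTiter-Glo luminescence.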
HT1080-NT tox: kills 2HG-producing HT-1080-NT fibrosarcoma cells; HT-1080-NT fibrosarcoma viability, CellTiter-Glo ATP luminescence, 48 h; Potency, µM (series often up to 46.1 µM), usual class: cytotoxic; 360,000 tested, 1.6% active; AID 686970;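 further: NT is the 2HG producing partner of a matched IDH1 knockdown line; nearly all actives have a fitted effect of over 55% in size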
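Viability of the 2HG-overproducing fibrosarcoma line after 48 hours of compound exposure at 37 degrees C was determined by luminescence with CellTiter-Glo, and concentration-effect curves were then fitted and categorized.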
TGFb inhibitor: TGF-b pathway inhibition. HepG2 CAGA-GFP TGF-b/SMAD3 reporter, GFP fluorescence, 18 h; TGF-beta stimulated, 500 pg/mL final. Potency, µM (highest dose often 46.1 µM), hits mostly inhibitors. 410,000 tested, 1.2% active. AID 588855; further: nearly all actives have a fitted effect of over 65% in size
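GFP signal (ex488/em500-530) from TGF-beta-stimulated HEPG2 CAGA-GFP cells, 500 pg/mL final, 18 h at 37 degrees C in DMEM plus 1% FBS, normalized to unstimulated and DMSO-stimulated controls.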
TDP1 cell noCPT: qHTS for Inhibitors of human tyrosyl-DNA phosphodiesterase 1 (TDP1): qHTS in cells in absence of CPT. DT40 Tdp1-/- hTDP1 cells, no CPT, ATP luminescence, 48 h. Potency, µM (titrated, usually from 46.2 µM), hits mostly inhibitors. 420,000 tested, 15% active. AID 686978, 2013; further: nearly all actives have a fitted effect of over 55% in size
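DT40 Tdp1-/-;hTDP1 cells, no CPT (DMSO vehicle only), 400 cells/well; compounds pin-transferred; ≥48 hr, 37 °C; CellTiter-Glo 30 min RT dark, luminescence read.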
HepG2 viability: HepG2 cytotoxicity, counter-screen for TGF-b inhibitors | Potency, µM (highest dose often 46.1 µM), hits mostly cytotoxic | HepG2 CAGA-GFP viability, ATP luminescence, 18 h | 410,000 tested, 0.76% active
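HepG2 CAGA-GFP cells (1000/well, DMEM with 1% FBS) received compound, then TGF-beta at 500 pg/mL final, and were incubated 18 hours at 37 degrees C. Viability was read by CellTiter-Glo luminescence. Media-only wells were set as complete cell-killing and DMSO as no toxicity.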
Numbers stand for hits; 0 = inactive; ? = inconclusive; - = no result shown; ! = not active in a repeat; [ ] = remark or other dose. The call rests on the fitted dose curve; in most records, active means well fitted curve in the direction sought with a large enough effect; inconclusive means small, poorly fitted or top-dose-only effect, or another doubt; inactive means no such curve, though single readings can be large; an effect the other way counts as inactive or inconclusive.

SMILES	HT1080 IDH1KD tx	TDP1 cell CPT	HT1080-NT tox	TGFb inhibitor	TDP1 cell noCPT	HepG2 viability
Cc1cccc(C2Nc3cccc4cccc(c34)N2)c1	0	?	0	0	?	0
CC(=O)N1CCCc2cc(S(=O)(=O)N(C)CC(=O)Nc3cccc(C)c3C)ccc21	-	?	-	0	?	0
O=c1cc(O)c2sc(Nc3ccc(F)c(Cl)c3)nc2[nH]1	0	3.3µM	0	0	3.7µM	0
Cc1cc(C(=O)COc2cc(F)ccc2[N+](=O)[O-])c(C)n1CC1CCCO1 (stereo not drawn)	0	?	0	0	?	0
Fc1ccc(Nc2c3c(nc4ccccc24)CCC3)cc1	?	5.2µM	16µM	?	10µM	0
Cc1nn2c(-c3ccccn3)ccnc2c1Br	0	0	0	0	0	0
COc1ccccc1NC1=C(Cl)C(=O)OC1OC(=O)c1ccco1 (stereo not drawn)	?	23.1µM	20.6µM	0	20.6µM	0
COC(=O)c1ccccc1NC(=O)c1cc[n+](C)cc1	0	0	0	0	0	5.62µM
CCn1cc(C(=O)N(C)c2ccc(C(C)C)cc2)c2cc(OC)c(OC)cc2c1=O	-	?	-	0	18µM	0
NC(=O)CSc1cn(Cc2cccc(F)c2)c2ccccc12	0	13µM	0	0	?	0
CCn1c(=O)c2cc(C(=O)NCCCN3CCC(C)CC3)sc2c2ccccc21	-	23µM	-	0	18µM	0
CC(C)Cc1ccc(C(C)C(N)=NCCc2ccccc2)cc1 (stereo not drawn)	18µM	?	16µM	?	21µM	18µM
COc1ccc(CCNC(=O)CSc2nc(-c3ccc(F)cc3)cc(C(F)(F)F)n2)cc1OC	-	18.4µM	-	0	?	0
COCCOC(=O)N1CCCCC1c1cc(C(=O)Nc2cccc3c2CCCC3)no1 (stereo not drawn)	0	3.7µM	?	?	4.6µM	0
O[C@H]1C[C@H](c2ccccc2)N(CC2CCCCC2)C[C@@H]1n1cc(C2CC2)nn1	?	10µM	?	?	7.3µM	0
CC(=O)c1ccc(N2CCN(C(=O)CCn3cnc4onc(-c5ccc(F)cc5)c4c3=O)CC2)cc1	-	?	-	0	?	0
CC(C)(C)c1ccc(C(=O)N2CC(=O)Nc3ccc(F)cc3C2c2ccc(F)cc2)cc1 (stereo not drawn)	-	26µM	-	?	18µM	0
Cn1cc(CNCc2cn[nH]c2-c2ccc(F)cc2)c(-c2ccc3c(c2)OCCO3)n1	0	0	0	0	0	0
CC1=C[C@@H](C)[C@@H](c2ccc(C(F)(F)F)cc2)OC1=O	0	0	0	0	0	0
Cc1ccc(NS(=O)(=O)c2ccc3c(c2)[C@H]2C=CC[C@H]2[C@@H](c2ccc(F)cc2)N3)cc1C	-	8.2µM	-	8.9µM	5.2µM	0
Cc1ccc(S(=O)(=O)N(CCCc2c(C)nc[nH]c2=O)c2ccccc2)cc1	0	?	0	0	0	0
Cc1ccsc1/C=C/c1ccc2cccc(O)c2n1	11.2µM	?	12.6µM	?	23.1µM	0
CCc1noc(C)c1C(=O)Oc1ccc(N(C)S(=O)(=O)c2ccccc2)cc1	0	23µM	0	0	16µM	0
O=C(O)c1ccc(B(O)O)cc1	-	0	-	0	?	0
CCOc1ccc(-c2c(=O)n(OCc3ccccc3Br)c3ccccc3[n+]2[O-])c(OCC)c1	0	?	0	0	23µM	0
SMILES	HT1080 IDH1KD tx	TDP1 cell CPT	HT1080-NT tox	TGFb inhibitor	TDP1 cell noCPT	HepG2 viability
CNC(C)C(=O)NC(C(=O)N1CCCC1C(=O)NC1CCCc2ccccc21)C(C)C (stereo not drawn)	0	0	0	0	0	0
OC(COc1ccc2c(c1)CCC2)Cn1cnc2ccccc21 (stereo not drawn)	0	10.3µM	0	?	18.4µM	0
Cc1ccc(C(=O)C=Cc2cccc(C)c2)cc1	?	?	?	0	18.4µM	0
COc1ccc(NC(=O)c2nc(SCc3ccc(F)cc3)ncc2Cl)cc1	-	0	-	0	?	0
O=C(c1ccccc1)c1c2c(cc3sc4ccccc4[n+]13)-c1cccc3cccc-2c13	?	4.6µM	?	0	2.3µM	0
Cc1cc(C(=O)CCC(=O)Nc2cccc(F)c2)c(C)s1	0	?	0	0	?	0
Cc1ccc(S(=O)(=O)N2CCCOC2CNC(=O)C(=O)NCc2ccco2)cc1 (stereo not drawn)	0	0	0	0	0	0
CCc1cccc(NC(=O)CCCn2c(=O)[nH]c3ccsc3c2=O)c1	0	0	0	0	0	0
Cc1cccc(NC(=S)NC23CN4CN(CN(C4)C2)C3)c1C	0	0	0	0	0	0
CCOC(=O)N1CCN(Cc2nc3cc([N+](=O)[O-])ccc3n2C(C)C)CC1	-	21µM	-	0	?	0
Cc1ccc(Cl)cc1N1CCN(C(=O)CSc2nnc3n2C(C)(C)Cc2ccccc2-3)CC1	0	9.2µM	0	0	7.3µM	0
CC(C)(C)c1ccc(S(=O)(=O)N2CCC(c3ccncc3)CC2)cc1	-	13µM	-	2.82µM	8.2µM	0
Cc1ccc(Cn2c(=O)n(-c3ccccc3)c(=O)c3ccc(C(=O)NCc4ccco4)cc32)cc1	0	12µM	0	?	?	0
COc1cccc(NC2=NC3(CCCCC3)N=C(N)N2)c1	0	0	0	0	0	0
COc1ccc2c(CNCc3cccs3)c(C(=O)O)n(Cc3ccccc3)c2c1	-	0	-	?	?	0
Cc1ccc2c(c1)-c1c(c(C(=O)N3CCN(c4cc(Cl)ccc4C)CC3)nn1C)CS2	-	?	-	0	18µM	0
CCC(C)NC(=O)CSc1nnc(-c2ccc(C)cc2)c(-c2ccc(C)cc2)n1 (stereo not drawn)	-	?	-	0	?	0
O=C(Nc1cc(S(=O)(=O)Nc2ccc(Cl)cc2)ccc1N1CCCCC1)c1ccc(F)cc1Cl	?	?	?	?	?	0
CCCOc1ccc(C(=O)NC(=S)N2CCN(c3cc4c(cc3F)c(=O)c(C(=O)O)cn4CC)CC2)cc1	0	16.4µM	0	0	14.6µM	0
Cc1cc(N2CCCC2=O)cc(C)c1S(=O)(=O)NCCOc1ccc(C(C)(C)C)cc1	?	7.3µM	?	0	7.3µM	0
O=C(c1ccc(CS(=O)Cc2ccccc2Cl)o1)N1CCN(c2ccccn2)CC1 (stereo not drawn)	0	?	0	?	16.4µM	0
Cc1[nH]c2ccccc2c1/C=N/NC(=O)c1cccc(S(=O)(=O)Nc2cccc(C(F)(F)F)c2)c1	0	?	0	10µM	?	0
COc1cc(S(=O)(=O)Nc2ccc3cn[nH]c3c2)ccc1Cl	0	?	0	0	?	0
Cn1cc(CNCc2ccc(OC(F)(F)F)cc2)c(-c2ccc3c(c2)OCCO3)n1	0	7.31µM	20.6µM	?	2.59µM	0

Assay outcomes from PubChem BioAssay.
